Screening data deposited in PubChem by several laboratories.
Peg3 prom inh-1 – Peg3 promoter-driven luciferase inhibitors, primary screen, cell-based, HeLa, luciferase luminescence. inhibition, % at 20 µM. HeLa PEG-Prom luciferase reporter, overnight. AID 588405, 2011. actives 1.7% (n = 360,000);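 active = inhibition of at least 50% at 20 µM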
CF NFkB inh – inhibitors of PAF-induced NF-kB signaling, primary screen, cell-based, GFP fluorescence, uHTS. KKLEB NF-kB-GFP reporter, GFP fluorescence overnight. actives 0.86% (n = 360,000). inhibition, % at 5 µM;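 active = at least 50% inhibition at 5 µM, scaled per plate between neutral and stimulator controls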;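 also: PAF is a Pseudomonas aeruginosa culture filtrate used as stimulus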
HIF-2a inh – HIF-2a reporter inhibitors, primary screen, luminescence, 786-0 RCC cells. 786-0 RCC cells HIF-2a reporter, luciferase luminescence, overnight. inhibition, % at 18.8 µM. actives 0.72% (n = 360,000). AID 624352, 2012;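 active = inhibition of the luminescence signal of 40% or more relative to plate controls, in a single-dose primary screen at 18.75 µM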
KKLEB cytotox – cytotoxicity in KKLEB CF airway cells, primary screen, cytotoxicity control for CF NF-kB inhibitor project, cell-based, uHTS, fluorescence assay plates | KKLEB CF airway cells viability, ATPlite luminescence, overnight; stronger effect = lower value; cells stimulated with P. aeruginosa culture filtrate | activity change (cytotoxicity), % at 5 µM | actives 0.36% (n = 360,000);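 active = corrected activity change at or below -50% at 5 µM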
Mdm2-MdmX inh – inhibitors of human Mdm2-MdmX association, primary screen, cell-based, luminescence, split luciferase, SaOS-2, uHTS. Protein Mdm4 (Homo sapiens) + E3 ubiquitin-protein ligase Mdm2 (Homo sapiens), …. SaOS-2 split-luciferase Mdm2/MdmX complementation. inhibition, % at 8 µM. actives 3% (n = 330,000). AID 485346, 2010;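 active = inhibition of at least 50% at 8 µM in the primary screen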
Target sequence (O15151 whole entry, looked up): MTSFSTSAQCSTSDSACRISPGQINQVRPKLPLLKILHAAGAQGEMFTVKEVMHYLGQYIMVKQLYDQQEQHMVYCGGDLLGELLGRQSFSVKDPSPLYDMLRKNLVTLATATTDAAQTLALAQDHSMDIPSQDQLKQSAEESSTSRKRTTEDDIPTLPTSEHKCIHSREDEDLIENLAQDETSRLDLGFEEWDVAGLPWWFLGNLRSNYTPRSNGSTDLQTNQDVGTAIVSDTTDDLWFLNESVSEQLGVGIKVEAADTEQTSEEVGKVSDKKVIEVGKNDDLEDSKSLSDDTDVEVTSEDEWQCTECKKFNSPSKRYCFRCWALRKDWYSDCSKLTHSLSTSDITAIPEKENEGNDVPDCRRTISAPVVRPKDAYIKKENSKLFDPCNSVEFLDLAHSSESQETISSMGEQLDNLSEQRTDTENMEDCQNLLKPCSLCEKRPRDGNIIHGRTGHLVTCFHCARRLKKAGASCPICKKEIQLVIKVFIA
Target sequence (Q00987 whole entry, looked up): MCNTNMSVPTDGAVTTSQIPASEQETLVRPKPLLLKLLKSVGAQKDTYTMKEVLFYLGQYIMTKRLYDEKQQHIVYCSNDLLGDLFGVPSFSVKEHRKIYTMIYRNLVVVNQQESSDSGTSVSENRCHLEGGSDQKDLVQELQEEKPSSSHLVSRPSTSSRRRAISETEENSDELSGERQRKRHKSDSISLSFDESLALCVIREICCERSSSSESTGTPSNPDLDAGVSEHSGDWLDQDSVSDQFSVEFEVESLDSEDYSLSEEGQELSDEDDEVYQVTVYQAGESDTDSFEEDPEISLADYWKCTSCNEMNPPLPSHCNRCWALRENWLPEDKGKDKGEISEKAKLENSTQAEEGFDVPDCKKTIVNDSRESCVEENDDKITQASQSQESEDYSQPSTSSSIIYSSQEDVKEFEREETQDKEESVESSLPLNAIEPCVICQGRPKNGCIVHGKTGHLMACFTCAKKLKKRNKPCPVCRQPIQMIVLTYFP
ABHD5 PLIN5 PPI – ABHD5-PLIN5 interaction inhibitors, primary screen, cell lysate, split luciferase complementation, luminescence | Perilipin-5 (Homo sapiens) + 1-acylglycerol-3-phosphate O-acyltransferase ABHD5 (Homo … | Split G. princeps luciferase complementation, 4 h | inhibition, % at 4 µM | actives 0.78% (n = 360,000) | AID 602281, 2012;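 active = inhibition above the mean inhibition across every tested compound plus 3 SD, cut at about 22% in these data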
Peg3 prom inh-2 – Peg3 promoter reporter inhibitors, retest, confirmation, cell-based, HeLa, luciferase reporter, single concentration; inhibition, % at 20 µM; HeLa PEG-Prom luciferase reporter, luminescence, overnight; AID 602417, 2012; shares compounds with Peg3 prom inh-1; actives 84% (n = 1,300);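 active = at 20 µM dose, 40% or more inhibition averaged across four replicates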
HIF-2a inh conf – HIF-2a reporter inhibitor retest, confirmation, luminescence, 786-0 RCC cells. shares compounds with HIF-2a inh. HIF-2a luciferase reporter luminescence, overnight. inhibition, % at 18.8 µM. actives 56% (n = 1,800). AID 651580, 2012;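 active = mean inhibition across four replicates of at least 40 percent at the single tested concentration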
HIF-1a counter – HIF-1a luciferase reporter signal reduction – MiaPaCa-2 cells, single concentration, counter-screen for HIF-2a inhibitor project, confirmation; shares compounds with HIF-2a inh; MiaPaCa-2 HIF-1a luciferase reporter, desferoxamine, overnight; inhibition, % at 18.8 µM; actives 72% (n = 1,800);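 active = mean inhibition of the reporter signal across four replicates at the single tested dose of 50% or more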
Of the large screens only hits and unclear results are named; the others gave an inactive call (follow-up assays come after a bar, where shown). This is a sample that favours compounds with a hit; in the whole collection about 4.6% have one here.

COc1ccc(CN2CCOCC2)cc1OC	none
N#C/C(=C\c1cccc([N+](=O)[O-])c1)C(=O)NCc1ccc(Cl)cc1	Peg3 prom inh-1 111, HIF-2a inh 66 (no result: Mdm2-MdmX inh) | Peg3 prom inh-2 96 | HIF-2a inh conf 60 | HIF-1a counter 106
S=C1SCCCN1Cc1ccc(Cl)cc1	none (no result: Mdm2-MdmX inh)
COc1cc(C2CC(=O)Oc3cc4c(cc32)OCO4)cc(OC)c1OC (stereo not drawn)	none
Cc1cc(Br)cn2c(CC(C)(C)C)c(-c3cccc(Cl)c3)nc12	none (no result: Mdm2-MdmX inh)
O=C1c2ccccc2C(=O)N1Nc1ccccc1	none
NCc1csc(Nc2ccc(C(=O)c3ccccc3)cc2)n1	none (no result: Mdm2-MdmX inh)
CC(C)C[C@H]1CNC(=O)C(=O)N1C[C@@H]1CCCN1C[C@H](Cc1ccccc1)N1C[C@H](Cc2ccccc2)N(CCc2ccccc2)C(=O)C1=O	none (no result: Peg3 prom inh-1, CF NFkB inh, KKLEB cytotox, Mdm2-MdmX inh)
Cc1ccc(C(=O)Nc2ccc3c(c2)OCCO3)c(C)c1	Peg3 prom inh-1 68, HIF-2a inh 52 | Peg3 prom inh-2 inactive | HIF-2a inh conf 70 | HIF-1a counter inactive
CCOc1ccc(/C=N/NC(=O)c2ccccc2C)cc1CN1CC2CC(C1)c1cccc(=O)n1C2 (stereo not drawn)	none
O=Nc1c(O)ccc2cc(S(=O)(=O)O)ccc12	Peg3 prom inh-1 62, HIF-2a inh 76 (no result: Mdm2-MdmX inh) | Peg3 prom inh-2 68 | HIF-2a inh conf 82 | HIF-1a counter inactive
O=C(N/N=C/c1cccc([N+](=O)[O-])c1)c1cc(-c2ccc3c4c(cccc24)CC3)n[nH]1	none
CN(C)c1ccc(Nc2nc(N)c3ccccc3n2)cc1	Peg3 prom inh-1 63, HIF-2a inh 47, KKLEB cytotox -62 | Peg3 prom inh-2 65 | HIF-2a inh conf 79 | HIF-1a counter inactive
O=C(Nc1ccc(Cc2ccncc2)cc1)c1ccc([N+](=O)[O-])o1	Peg3 prom inh-1 103, HIF-2a inh 53 | Peg3 prom inh-2 95 | HIF-2a inh conf inactive | HIF-1a counter 102
Cc1cc(C)cc(NS(=O)(=O)c2ccc3c(c2)c(=O)n(C)c(=O)n3C)c1	Peg3 prom inh-1 54, HIF-2a inh 50 | Peg3 prom inh-2 70 | HIF-2a inh conf 41 | HIF-1a counter 101
O=C(O)c1ccc(Nc2nc3c(s2)CCCC3)cc1	Peg3 prom inh-1 67, HIF-2a inh 46 | Peg3 prom inh-2 54 | HIF-2a inh conf 64 | HIF-1a counter 52
N#C/C(=C/c1ccc(N2CCCCC2)o1)c1cccc(F)c1	none
O=C(Cn1ncc(Cl)c(Cl)c1=O)N1CCN(Cc2ccccc2)CC1	Peg3 prom inh-1 103, CF NFkB inh 88, HIF-2a inh 96, KKLEB cytotox -68 (no result: Mdm2-MdmX inh) | Peg3 prom inh-2 95 | HIF-2a inh conf 61 | HIF-1a counter 106
CS(=O)(=O)Nc1cccc(NC(=O)C2Cc3c(-c4cccc(F)c4)ccnc3O2)c1 (stereo not drawn)	Peg3 prom inh-1 66, HIF-2a inh 51 (no result: Mdm2-MdmX inh) | Peg3 prom inh-2 64 | HIF-2a inh conf inactive | HIF-1a counter 89
Cc1cc2cc(C)c3nnc(SCC(=O)NCc4ccco4)n3c2cc1C	none
CCCC(=O)N1CCCC(c2cc(C(=O)Nc3ccccc3)no2)C1 (stereo not drawn)	Peg3 prom inh-1 54, HIF-2a inh 43 (no result: Mdm2-MdmX inh) | Peg3 prom inh-2 47 | HIF-2a inh conf 66 | HIF-1a counter 71
C/C(=N\NC(=O)c1n[nH]c2c1CCC2)c1cccs1	Peg3 prom inh-1 94, HIF-2a inh 72 | Peg3 prom inh-2 72 | HIF-2a inh conf 83 | HIF-1a counter inactive
Cc1nc2ccccc2c(=O)n1-c1cccc(NC(=O)c2cccs2)c1	none
CN1CCN(c2ccc(-c3ccc4ccccc4n3)cc2)CC1	Peg3 prom inh-1 105, HIF-2a inh 87, KKLEB cytotox -59 (no result: Mdm2-MdmX inh) | Peg3 prom inh-2 95 | HIF-2a inh conf 97 | HIF-1a counter 87
O=C(N/N=C/c1cccs1)c1n[nH]c2c1CCCC2	Peg3 prom inh-1 78, HIF-2a inh 47 | Peg3 prom inh-2 56 | HIF-2a inh conf 65 | HIF-1a counter 57
COc1cc(-c2nc(-c3ccc(NC(=O)c4ccc(Br)o4)cc3)no2)cc(OC)c1OC	none
CCCCNc1nc(=S)n(-c2ccccc2)c(C)c1C(C)=O	Peg3 prom inh-1 114, HIF-2a inh 51 | Peg3 prom inh-2 94 | HIF-2a inh conf inactive | HIF-1a counter inactive
CCNC(=S)NNC(=O)c1ccccn1	none
O=C(C(=O)N1CCCC1)c1c[nH]c2ccccc12	none
CCOC(=O)Cc1csc(NC(=S)NC(=O)c2ccc(Cl)cc2)n1	Peg3 prom inh-1 51, HIF-2a inh 95 | Peg3 prom inh-2 70 | HIF-2a inh conf 98 | HIF-1a counter 97
CCOc1ccc(C(=O)Nc2cccc(C(=O)O)c2C)cc1Cl	Peg3 prom inh-1 55, HIF-2a inh 54 | Peg3 prom inh-2 inactive | HIF-2a inh conf 54 | HIF-1a counter inactive
O=C(Cn1ncc(Cl)c(Cl)c1=O)N1CCc2ccccc21	Peg3 prom inh-1 108, CF NFkB inh 103, HIF-2a inh 94, KKLEB cytotox -88 (no result: Mdm2-MdmX inh) | Peg3 prom inh-2 99 | HIF-2a inh conf 98 | HIF-1a counter 106
c1ccc(CN2CCC(Nc3nc(-c4cccnc4)nc4ccccc34)CC2)cc1	Peg3 prom inh-1 100, HIF-2a inh 42 | Peg3 prom inh-2 70 | HIF-2a inh conf inactive | HIF-1a counter 79
Cc1c(/C(O)=C2/C(=O)C(=O)N(Cc3cccnc3)C2c2ccccn2)cnn1-c1ccccc1 (stereo not drawn)	Peg3 prom inh-1 66, HIF-2a inh 67 | Peg3 prom inh-2 59 | HIF-2a inh conf 52 | HIF-1a counter 56
Cc1ccccc1OCC(=O)NNC(=S)NC(=O)c1ccco1	none
COc1ccc2cc(CN(Cc3ccco3)Cc3nnnn3C3CCCCC3)c(=O)[nH]c2c1	none
